VDR inhibitor – blocks the human vitamin D receptor; VDR-SRC2-3 peptide fluorescence polarization, 2 h; AID 504847; Potency, µM, for the others: max response, negative = inhibition, most hits filed as inhibitors; 400,000 compounds, 0.93% hits; P11473; further: on the % scale 0 is the no-effect control and ±100 the full control effect
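VDR–SRC2-3 interaction, FP format. Cmpds 23 nl via pintool, brief spin, 2 h ambient incubation.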
PLK1 PBD block – blocks phosphopeptide binding to human PLK1 polo-box domain. P53350. Plk1 PBD binding of FITC phosphopeptide, fluorescence polarization. Potency, µM, inactives show max response, negative = inhibition, usual class: inhibitors. 360,000 compounds, 2.8% hits. AID 720504; further: series mostly up to about 57 µM; on the % scale 0 is the no-effect control and ±100 the full control effect; nearly all actives have a fitted effect of over 65% in size
Mito fusion act – mitochondrial division inhibition or fusion activation | S. cerevisiae fusion-defective mutant growth rescue, CellTiterGlo 48 h | 320,000 compounds, 0.23% hits | Potency, µM (top dose mostly 46.1 µM), for the others: at the top dose growth rescue (activation), most hits filed as activators; further: % of control where 0% means no effect; nearly all actives have a fitted effect of over 45% in size
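Compounds are tested for their ability to restore growth of mitochondrial fusion-defective yeast strains at non-permissive 37C in YPEG medium over 48 hours. Viability is quantified by luciferase luminescence.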
GLS inhibitor – glutaminase GLS (human) inhibition; Potency, µM (highest dose often 45.5 µM), inactives show top-dose activity change, negative = inhibition, usual class: inhibitors; AID 624170; O94925; GLS enzymatic activity, qHTS titration; 410,000 compounds, 0.21% hits; further: on the % scale 0 is the no-effect control and ±100 the full control effect
Target sequence (O94925 whole entry, looked up): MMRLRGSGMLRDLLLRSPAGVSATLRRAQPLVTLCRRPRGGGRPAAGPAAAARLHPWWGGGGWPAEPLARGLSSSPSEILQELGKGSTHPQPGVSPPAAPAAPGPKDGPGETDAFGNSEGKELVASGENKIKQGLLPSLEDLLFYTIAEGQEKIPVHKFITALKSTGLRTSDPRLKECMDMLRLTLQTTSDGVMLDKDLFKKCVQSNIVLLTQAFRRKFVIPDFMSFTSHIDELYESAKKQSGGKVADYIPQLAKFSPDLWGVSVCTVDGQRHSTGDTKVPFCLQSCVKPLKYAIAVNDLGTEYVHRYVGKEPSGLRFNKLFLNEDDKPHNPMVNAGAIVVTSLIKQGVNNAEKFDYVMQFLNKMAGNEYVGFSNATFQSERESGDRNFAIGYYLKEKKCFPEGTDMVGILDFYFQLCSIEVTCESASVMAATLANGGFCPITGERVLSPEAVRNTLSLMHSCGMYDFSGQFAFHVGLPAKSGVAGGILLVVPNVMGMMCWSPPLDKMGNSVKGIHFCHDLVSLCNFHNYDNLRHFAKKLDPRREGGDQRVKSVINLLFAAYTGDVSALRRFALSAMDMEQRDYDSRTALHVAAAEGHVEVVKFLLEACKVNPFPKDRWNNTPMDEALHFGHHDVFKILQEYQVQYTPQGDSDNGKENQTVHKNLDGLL
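Compounds were pin-transferred onto hKGA, after which L-glutamine (1 mM solution) and a detection mix of glutamate oxidase, HRP and Amplex Red were added. Initial and 30 min RT fluorescence reads were collected.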
KAT2A inh – blocks human GCN5L2 histone acetyltransferase. GCN5L2 HAT assay, ThioGlo1 CoA-SH fluorescence. Potency, µM (series often up to 58.9 µM), for the others: at the highest dose activity change, negative = inhibition, hits mostly inhibitors. Q92830. 390,000 compounds, 0.21% hits; further: on the % scale 0 is the no-effect control and ±100 the full control effect
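qHTS, 1536-well. 20nM enzyme, pH 7.5 HEPES/EDTA/Tween-20 buffer; 15 min compound preinc., RT. Start: 75uM H3(1-25), 70uM AcCoA, 50uM ThioGlo1. Read Ex340/Em540 at t=0 (autofluorescence flag) and t=20 min.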
PKM2 act – PKM2 (human) enzyme activation; purified PKM2, Kinase-Glo ATP luminescence, activation; response scale: 0% is enzyme alone, no compound; P14618; 260,000 compounds, 0.34% hits; Potency, µM (doses to about 57.5 µM), inactives show top-dose activation, usual class: activators; AID 1631; further: on the % scale 0 is the no-effect control and ±100 the full control effect; nearly all actives have a fitted effect of over 55% in size
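ATP formation by purified human PK-M2, quantified via coupled luciferase luminescence after 1 h at room temperature with 0.1 mM ADP and 0.5 mM PEP final.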
* = called active by the depositor; ? = inconclusive; · = no result shown; [ ] = dose if it differs, or a comment. Sampled rows, rich in hits. Any-hit rate of the full collection: about 3.4%. The call rests on the fitted dose curve; in most records, active means well fitted curve in the direction sought with a large enough effect; inconclusive means small, poorly fitted or top-dose-only effect, or another doubt; inactive means no such curve, though single readings can be large; an effect the other way counts as inactive or inconclusive. Potency means the concentration at half of the fitted maximal effect.

SMILES | VDR inhibitor | PLK1 PBD block | Mito fusion act | GLS inhibitor | KAT2A inh | PKM2 act
C/C(=N/Nc1ncc(Br)cn1)c1ccc(Br)cc1 | ? | 4.7µM* | -5% | ? | -9% | 2%
COc1cc(/C=C(\C#N)C(=O)Nc2cc(C(F)(F)F)ccc2Cl)ccc1OCC(=O)Nc1cccc(C(F)(F)F)c1 | 4% | 8% | -1% | 4% | -4% | -8%
CCOC(=O)C1CCN(C(=O)CNC(=O)Cn2c(C)cc3ccccc3c2=O)CC1 | -14% | -6% | -2% | -1% | -1% | 2%
CC(=O)[C@]1(O)Cc2c(O)c3c(c(O)c2[C@@H](O[C@H]2C[C@H](N)[C@H](O)[C@H](C)O2)C1)C(=O)c1ccccc1C3=O | ? | 5.3µM* | -14% | 21% | ? | ·
Oc1c(Cl)cccc1C=Nc1cc(C(F)(F)F)ccc1N1CCCC1 | -29% | 12µM* | 10% | 51% | -8% | -1%
COc1ccc(/C=N/NC(=O)CCSc2nc3ccccc3s2)cc1 | -25% | 30µM* | -1% | 23% | -7% | -1%
O=C(CNS(=O)(=O)c1ccccc1)NCc1ccco1 | 3% | -8% | 2% | 0% | -5% | 0%
COc1ccc(NC(=O)c2cc3nc(-c4ccc(Cl)c(Cl)c4)cc(C(F)(F)F)n3n2)c(OC)c1 | -17% | · | · | -9% | -3% | ·
O=C(NCc1cccnc1)c1cccn1-c1ncc(C(F)(F)F)cc1Cl | ? | 30µM* | 23% | 1% | -2% | -7%
O=C(O)c1cc([N+](=O)[O-])ccc1-c1ccc([N+](=O)[O-])cc1C(=O)O | · | -19% | · | -24% | · | ·
CCN1C(=O)c2cccc3cccc1c23 | -10% | 21µM* | 2% | -6% | -13% | 2%
COCCn1c(=S)[nH]c2cc(C(=O)N3CCN(Cc4ccccc4)CC3)ccc2c1=O | 7% | · | · | · | · | ·
CN(O)/C=N/C(=S)Nc1ccc(Cl)cc1Cl | ? | 30µM* | 4% | 7% | -3% | 6%
O=C(N/N=C/C(Cl)=C/c1ccc([N+](=O)[O-])cc1)C(=O)Nc1ccc(C(=O)O)cc1 | ? | 30µM* | -5% | 10% | -9% | ?
S=C(Nc1cccc(Cl)c1)Nc1cccc2cnccc12 | 71µM* | 27µM* | 5% | 6% | -3% | ?
O=C(NCCO)C(=O)Nc1cc2c3c(c1)CCC(=O)N3CCC2 | -8% | 1% | 18% | 0% | -5% | ·
NS(=O)(=O)c1ccc(CNC(=O)/C=C/c2ccco2)cc1 | -21% | ? | -1% | ? | -6% | 20%
CN1CCN(C(=O)CCNC(=O)Cn2cnc3ccccc3c2=O)CC1 | -16% | -13% | 2% | -10% | 4% | 0%
Cc1nc(SCC(=O)NCCc2ccccc2)n[nH]1 | -5% | 3.8µM* | 0% | ? | 0% | -1%
O=C(Nc1c(-c2ccc3c(c2)OCO3)[nH][nH]c1=O)c1ccccc1 | · | 13µM* | · | 41% | · | ·
CC(O)(c1ccc(F)c(F)c1)c1nc(-c2ccoc2)cs1 (stereo not drawn) | · | -14% | · | 13% | · | ·
O=C1CSC(c2ccc(F)cc2)N1c1nc2ccccc2s1 (stereo not drawn) | -5% | 4% | 13µM* | -4% | -11% | 7%
Cc1ccc(CNS(=O)(=O)c2c(C)[nH]c(C)c2C(=O)N2CCCC2)cc1 | -1% | -17% | -11% | -2% | -1% | ·
COc1ccc(-c2nc(SCc3ccc(C#N)cc3)[nH]c(=O)c2C#N)cc1 | ? | ? | 13% | 27% | 2% | ·
NC(=O)c1c(N)sc2c1CCCC2 | -28% | 24µM* | 6% | 8% | -8% | 2%
SMILES | VDR inhibitor | PLK1 PBD block | Mito fusion act | GLS inhibitor | KAT2A inh | PKM2 act
CC1(C)CN(c2ccc(Br)cc2Br)C1=O | 1% | -6% | 4% | 15% | -8% | 1%
O=C(Nc1nc(-c2ccc(Cl)cc2)cs1)c1cccnc1 | -19% | 12µM* | 0% | -6% | -5% | 3%
CC1CCN(c2ccc3nnc(CCC(=O)Nc4cccc(F)c4)n3n2)CC1 | -23% | 27µM* | 7% | 1% | -7% | ·
CCN(CC)CCn1c(-c2ccccc2)nc2c(N3CCOCC3)nc(C)nc21 | · | · | · | · | · | -1%
CCc1c(C)sc2nc3c(C(=O)N4CCOCC4)cc(C(=O)c4cc(F)ccc4O)cn3c(=O)c12 | -10% | 5% | ? | 3% | -1% | -4%
Cc1cc(NC(=O)CSc2nnc(-c3ccccc3)n2C)no1 | -7% | 24µM* | -11% | 0% | 14% | 0%
COc1ccc(Cn2c(O)c(C=Nc3ccccc3C(=O)O)c3ccccc3c2=O)cc1 | -10% | ? | -1% | 2% | ? | -7%
C[C@H]1Cc2c(COc3ccccc3)nc3c(c2CO1)CN(C(=O)NCCc1c[nH]c2ccccc12)CC3 | · | · | · | · | · | 16%[11.5 µM]
CN1/C(=C/C(=O)c2nc(S(C)(=O)=O)ncc2Cl)C(C)(C)c2ccccc21 | 50µM* | ? | -22% | 2% | -1% | 2%
O=C1C(=O)N(CCN2CCOCC2)C(c2ccccn2)/C1=C(/O)c1ccc(F)cc1 (stereo not drawn) | -9% | 11µM* | -2% | ? | -5% | -2%
COc1ccc(Nc2nc3c(S(=O)(=O)c4ccc(C)cc4)nnn3c3ccsc23)cc1Cl | 0% | · | · | 11% | -1% | ·
COc1ccc(S(=O)(=O)NCc2ccc(C(=O)NCCN(C)Cc3ccccc3)cc2)cc1 | · | 1% | · | 13% | · | ·
CCOC(=O)C[n+]1c(C)sc2ccc(OC)cc21 | ? | 27µM* | 4% | 31% | -13% | 29%
CC(=O)c1coc2c1cc(O)c1ccccc12 | 8% | -2% | -1% | -18% | -6% | -5%
CCCC1CC(=O)NC1(C(=O)OCC)C(=O)OCC (stereo not drawn) | -11% | 2% | · | -22% | · | ·
CC(C)(C)OC(=O)Nc1ccccc1-n1nnnc1C(C(=O)c1ccc(F)cc1)N1CCOCC1 (stereo not drawn) | · | -21% | · | · | · | ·
O=C(CSc1nc2cc(S(=O)(=O)N3CCOCC3)ccc2o1)NC1CCCc2ccccc21 (stereo not drawn) | ? | 6.7µM* | 4% | 88% | -11% | -17%
Cc1c(Cl)cccc1NC(=S)NCc1cccn1C | ? | 17µM* | -10% | 27% | 3% | 9%
